Results: PubChem BioAssay
Active and inactive are the calls of the source. Unless noted, the rule behind the calls is not given here.

Legend:
[1] = resazurin metabolic signal in HepG2 cells – cell-based, resazurin fluorescence, 24 h, PK04 Diversity Set, profiling panel (AID 1172); details: HepG2 viability, higher = more signal
[2] = budding yeast growth changes without added modifier – OD600, strain BY4716, 24 h, basal condition, primary screen (AID 1173); details: S. cerevisiae BY4716 growth, OD600, 24 h; higher = more signal, called active from +8 up or from −8 down
[3] = viability profiling in MM1S myeloma cells – cell-based, resazurin fluorescence, basal, 24 h, PK04 Diversity Set, profiling panel (AID 1174); details: higher = more signal, called active from +8 up or from −8 down;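 note: MM1S multiple myeloma cell line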
[4] = biological target: Dihydroorotate dehydrogenase (quinone), mitochondrial (Plasmodium falciparum (isolate 3D7)) (UniProt Q08210); assay: inhibition of P. falciparum DHODH – biochemical, C-terminal His tag, absorbance 600 nm, primary screen (AID 1175); details: PfDHODH enzyme, DCIP absorbance 600 nm; higher = more signal, called active from +8 up or from −8 down;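 note: recombinant parasite enzyme with a five histidine tag at its C terminus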
Dihydroorotate dehydrogenase (quinone), mitochondrial (Plasmodium falciparum (isolate 3D7)), sequence (Q08210 whole entry, looked up): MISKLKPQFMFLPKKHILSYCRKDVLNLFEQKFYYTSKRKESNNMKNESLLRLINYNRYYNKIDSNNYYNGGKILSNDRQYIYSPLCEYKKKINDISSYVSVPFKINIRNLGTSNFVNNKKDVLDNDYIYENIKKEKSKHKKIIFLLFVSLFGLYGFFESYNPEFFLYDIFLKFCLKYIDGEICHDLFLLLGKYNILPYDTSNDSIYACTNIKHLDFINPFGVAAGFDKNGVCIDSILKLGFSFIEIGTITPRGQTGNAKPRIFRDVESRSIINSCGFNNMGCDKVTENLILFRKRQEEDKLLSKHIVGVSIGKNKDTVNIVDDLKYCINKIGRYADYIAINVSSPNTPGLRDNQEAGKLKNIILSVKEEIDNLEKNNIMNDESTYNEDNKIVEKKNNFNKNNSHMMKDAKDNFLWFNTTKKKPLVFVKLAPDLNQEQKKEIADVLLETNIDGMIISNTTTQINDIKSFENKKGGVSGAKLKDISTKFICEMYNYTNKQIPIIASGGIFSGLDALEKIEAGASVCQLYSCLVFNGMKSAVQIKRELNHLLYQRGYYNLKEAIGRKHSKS

[5] = inhibition of PAO1 biofilm formation – strain PAO1, LB-PBS medium, absorbance 600 nm, primary screen (AID 1176); details: P. aeruginosa PAO1 growth/biofilm, A600, 12 h; higher = more signal
[6] = growth modulation of vineyard yeast isolate – strain RM11-1a, OD600, basal, 24 h, primary screen (AID 1177);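 note: cultures grown under basal conditions with no added stressor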; details: S. cerevisiae RM11-1a growth, OD600, 24 h; higher = more signal, called active from +8 up or from −8 down
[7] = growth of efflux-deficient E. coli DRC39 – strain DRC39, OD650, 24 h, E. coli filamentation inducers, primary screen (AID 1178);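 note: growth measured as culture turbidity by optical density at 650 nm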; details: E. coli DRC39 acrAB, higher = more signal, called active from +8 up or from −8 down
[8] = growth of efflux-deficient E. coli DRC39 – strain DRC39, OD650, 48 h, E. coli filamentation inducers, primary screen (AID 1179);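 note: screen aims at cell division blockers that make cells filament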; details: E. coli DRC39 delta-acrAB growth, higher = more signal, called active from +8 up or from −8 down
[9] = viability profiling in RPMI8226 myeloma cells – cell-based, resazurin fluorescence, basal, 24 h, PK04 Diversity Set, profiling panel (AID 1180); details: higher = more signal;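 note: RPMI8826 multiple myeloma cell line at 5000 cells per well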
[10] = biological target: E3 ubiquitin-protein ligase XIAP (Homo sapiens) (UniProt P98170); assay: small molecules binding XIAP protein – biophysical, small-molecule microarray, fluorescence 635 nm, primary screen (AID 1181); details: higher = more signal;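 note: score merges 667 nm emission and signal to noise over triplicate slides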
E3 ubiquitin-protein ligase XIAP (Homo sapiens), sequence (P98170 whole entry, looked up, the tested form may be a part): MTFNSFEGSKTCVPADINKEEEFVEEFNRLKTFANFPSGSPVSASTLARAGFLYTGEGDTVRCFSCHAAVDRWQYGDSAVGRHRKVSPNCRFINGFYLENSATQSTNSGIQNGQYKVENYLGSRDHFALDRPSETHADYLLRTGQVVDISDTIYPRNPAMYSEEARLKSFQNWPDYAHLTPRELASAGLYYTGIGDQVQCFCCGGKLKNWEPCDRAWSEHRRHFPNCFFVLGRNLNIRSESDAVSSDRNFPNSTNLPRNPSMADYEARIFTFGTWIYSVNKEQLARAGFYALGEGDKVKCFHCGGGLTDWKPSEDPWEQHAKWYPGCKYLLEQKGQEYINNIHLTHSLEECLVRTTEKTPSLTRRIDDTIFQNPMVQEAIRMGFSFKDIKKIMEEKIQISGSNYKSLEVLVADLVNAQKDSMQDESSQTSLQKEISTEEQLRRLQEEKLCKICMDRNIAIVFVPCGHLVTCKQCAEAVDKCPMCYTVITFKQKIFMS

[11] = tested on: XIP peptide (Xip251-270) binding; assay: XIP fragment 251-270 binding compounds – biochemical, small-molecule microarray, fluorescence 635/667 nm, 0.1 µg/mL protein, primary screen (AID 1182); details: fluorescent protein binding, 635 nm, higher = more signal, called active from +8 up or from −8 down
XIP peptide (Xip251-270) = assay: compounds binding XIP fragment 251-270 – biochemical, small-molecule microarray, fluorescence 635/667 nm, 0.5 µg/mL protein, primary screen (AID 1183); details: fluorescence 635 nm, higher = more signal
[12] = blood-stage malaria parasite viability loss – strain 3D7, DAPI fluorescence, 100 nL, primary screen (AID 1184);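 note: parasites grown inside human red blood cells in medium with human serum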; details: P. falciparum 3D7 growth, 3 d, higher = more signal
[13] = biological target: Homeobox protein Hox-A13 (Mus musculus) (UniProt Q62424); assay: disruptors of Hoxa13 oligonucleotide interaction – biochemical, fluorescence polarization, labeled oligonucleotide, primary screen (AID 1185); details: Hoxa13:DNA binding, 15 min, higher = more signal, called active from +8 up or from −8 down
Homeobox protein Hox-A13 (Mus musculus), sequence (Q62424 whole entry, looked up): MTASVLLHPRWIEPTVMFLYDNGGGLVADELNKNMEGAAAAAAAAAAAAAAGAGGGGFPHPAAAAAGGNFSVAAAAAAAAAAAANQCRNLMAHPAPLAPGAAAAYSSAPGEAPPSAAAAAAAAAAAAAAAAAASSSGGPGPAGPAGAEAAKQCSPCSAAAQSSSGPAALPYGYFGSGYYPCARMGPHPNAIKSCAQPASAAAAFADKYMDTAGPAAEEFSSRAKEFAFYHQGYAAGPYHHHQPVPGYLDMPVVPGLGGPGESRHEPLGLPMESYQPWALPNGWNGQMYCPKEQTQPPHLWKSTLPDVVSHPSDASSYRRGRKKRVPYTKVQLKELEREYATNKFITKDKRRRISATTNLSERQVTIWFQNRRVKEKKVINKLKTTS

[14] = blockers of DNA damage checkpoint Chk1 activation – imaging, HeLa, hydroxyurea, phospho-Chk1 antibody, percent positive cells, primary screen (AID 1186); details: hydroxyurea-induced phospho-Chk1 immunofluorescence imaging, higher = more signal
[15] = blockers of DNA damage checkpoint Chk1 activation – imaging, HeLa, hydroxyurea, phospho-Chk1 nuclear intensity, primary screen (AID 1187); details: hydroxyurea-induced phospho-Chk1 immunofluorescence imaging, higher = more signal

Row | SMILES | z-score [1] | z-score [2] | z-score [3] | composite z-score [4] | z-score [5] | z-score [6] | z-score [7] | z-score [8] | z-score [9] | composite z-score [10] | composite z-score [11] | composite z-score (XIP peptide (Xip251-270)) | z-score [12] | z-score [13] | z-score [14] | z-score [15]
1 | C=CCC(OC(C)=O)[C@@H]1[C@@H](N(Cc2cc3ccccc3o2)C(=O)Cc2ccc(OC)cc2)c2cc(OCCCO)ccc2N1C(=O)Cc1ccc(OC)cc1 (stereo not given in full) | -1.28 | -1.01 (inactive) | -0.0297 (inactive) | 0.707 (inactive) | 0.198 (inactive) | -0.133 (inactive) | -0.184 (inactive) | -0.578 (inactive) | -0.561 | 0.0345 | 0.394 (inactive) | -0.503 | -1.96 | -2.81 (inactive) | 0.954 (inactive) | 0.799 (inactive)
2 | C=CCC(OC(C)=O)[C@@H]1[C@@H](N(Cc2cccc3ccccc23)C(=O)c2ccc(C)cc2)c2cc(OCCCO)ccc2N1C(=O)c1ccc2ccccc2n1 (stereo not given in full) | 0.374 | -1.13 (inactive) | 0.36 (inactive) | -1.35 (inactive) | -0.877 (inactive) | -1.88 (inactive) | 0.257 (inactive) | 0.91 (inactive) | 0.78 | -0.0535 | 0.655 (inactive) | -0.165 | -0.344 | -0.702 (inactive) | -0.39 (inactive) | -0.404 (inactive)
3 | CN(C)CCCCNC(=O)[C@H]1C[C@H]2C(=O)NCC(=O)N2[C@H]1c1cccc(OCCO)c1 | 1.15 | 0.425 (inactive) | 1.59 (inactive) | -0.0392 (inactive) | -0.711 (inactive) | 1.06 (inactive) | 0.779 (inactive) | 0.834 (inactive) | 0.158 | -0.0286 | 0.329 (inactive) | 0.129 | 0.256 | -1.62 (inactive) | -0.46 (inactive) | -0.538 (inactive)
4 | NC(=O)[C@@]1(CCS(=O)(=O)c2ccccc2)COC(c2ccc(OCCCO)cc2)=N1 | -0.285 | 0.511 (inactive) | -1.34 (inactive) | -0.809 (inactive) | -0.304 (inactive) | 0.0637 (inactive) | -0.223 (inactive) | 0.491 (inactive) | -0.318 | 0.291 | -0.377 (inactive) | -0.395 | 0.605 | -4.75 (inactive) | -0.511 (inactive) | -1.12 (inactive)
5 | COC(=O)[C@@]1(CCC(=O)OC(C)(C)C)N=C(c2ccc(OCCCO)cc2)O[C@H]1c1ccccc1CN=[N+]=[N-] | 0.118 | 0.696 (inactive) | -1.79 (inactive) | 0.507 (inactive) | 0.563 (inactive) | 1.56 (inactive) | 0.224 (inactive) | -0.0915 (inactive) | -2.11 | 0.165 | 1.63 (inactive) | 0.512 | -2.27 | -1.11 (inactive) | -0.25 (inactive) | 0.0025 (inactive)
